Test results taken from PubChem BioAssay (EPA / NIEHS).
Several values for one entry are separate records, joined by “and”; a condition that tells them apart may be missing. Identical values can stand only once. Where a structure was tested more than once in an assay, its records may differ in their call. Activity calls are given as the source filed them. The calls were made as follows: active = hit-call score of the fitted dose curve at least 0.9, where 1 is the maximum; inactive = score below 0.9.

Assays:
[1] = read-out: Vascular cell adhesion molecule 1 (VCAM1), VCAM1 (gene 7412); assay: BSK_BF4T_VCAM1: BioMAP Diversity Plus: BF4T Assay for Vascular cell adhesion molecule 1 (VCAM1) Biomarker Activity (AID 2284249); conditions: primary human bronchial epithelial cells with fibroblasts
Outline: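 Human bronchial epithelial cell and dermal fibroblast co-culture exposed 24 h. VCAM-1 measured by ELISA; parallel SRB total-protein staining for cytotoxicity. Fitted in positive direction relative to DMSO.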

[2] = read-out: Collagen I, COL1A1 (gene 1277); assay: BSK_hDFCGF_CollagenI: BioMAP Diversity Plus: hDFCGF Assay for Collagen I Biomarker Activity (AID 2284250); conditions: primary human foreskin fibroblasts
Outline: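 Human skin primary fibroblasts dosed with test chemical, harvested at 24 h, Collagen I quantified by ELISA; parallel SRB staining (0.1% SRB after 10% TCA fixation, 560 nm) tracked cytotoxicity.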

[3] = read-out: Interferon-inducible T-cell alpha chemoattractant (ITAC), CXCL11 (gene 6373); assay: BSK_hDFCGF_ITAC: BioMAP Diversity Plus: hDFCGF Assay for Interferon-inducible T-cell alpha chemoattractant (ITAC) Biomarker Activity (AID 2284251); conditions: primary human foreskin fibroblasts
Outline: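 ELISA readout of I-TAC after 24 h chemical exposure; human dermal foreskin fibroblast primary cells. Positive-direction fitting vs DMSO baseline. Parallel SRB total-protein staining (0.1% SRB after 10% TCA fixation, 560 nm) flags cytotoxicity.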

[4] = read-out: Interleukin-8 (IL8), CXCL8 (gene 3576); assay: BSK_KF3CT_IL8: BioMAP Diversity Plus: KF3CT Assay for Interleukin-8 (IL8) Biomarker Activity (AID 2284254); conditions: primary human keratinocytes with fibroblasts
Outline: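 Human primary keratinocyte plus foreskin fibroblast co-culture dosed with test chemicals; IL-8 measured by ELISA 24 h after dosing. Activity fitted in the positive direction relative to DMSO negative control.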

[5] = read-out: Plasminogen activator inhibitor-1 (PAI1), SERPINE1 (gene 5054); assay: BSK_MyoF_PAI1: BioMAP Diversity Plus: MyoF Assay for Plasminogen activator inhibitor-1 (PAI1) Biomarker Activity (AID 2284256); conditions: primary human lung fibroblasts
Outline: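 ELISA read-out of PAI-1 from primary human lung fibroblast cultures 24 h after dosing; gain-of-signal fit versus DMSO control.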

[6] = read-out: CD69, CD69 (gene 969); assay: BSK_IMphg_CD69: BioMAP Diversity Plus: IMphg Assay for CD69 Biomarker Activity (AID 2284257); conditions: primary human endothelial cells with macrophages
Outline: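 Human venular endothelial cells co-cultured with macrophages; CD69 quantified by ELISA 24 h after compound addition. Activity fitted in the positive direction relative to DMSO baseline; cytotoxicity tracked in parallel cultures via SRB total-protein staining.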

[7] = read-out: Monocyte Chemoattractant Protein-1 (MCP1), CCL2 (gene 6347); assay: BSK_BF4T_MCP1: BioMAP Diversity Plus: BF4T Assay for Monocyte Chemoattractant Protein-1 (MCP1) Biomarker Activity (AID 2284259); conditions: primary human bronchial epithelial cells with fibroblasts
Outline: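 Co-culture of bronchial epithelial cells and dermal fibroblasts dosed with chemical; MCP-1 measured by ELISA 24 h later. Activity fitted in positive direction versus DMSO; cytotoxicity checked by SRB staining in parallel cultures.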

[8] = read-out: Intercellular Adhesion Molecule 1 (ICAM1), ICAM1 (gene 3383); assay: BSK_BF4T_ICAM1: BioMAP Diversity Plus: BF4T Assay for Intercellular Adhesion Molecule 1 (ICAM1) Biomarker Activity (AID 2284260); conditions: primary human bronchial epithelial cells with fibroblasts
Outline: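 Co-culture of human bronchial epithelial cells and dermal fibroblasts exposed 24 h to chemical; cell-surface ICAM-1 quantified by ELISA. Parallel SRB total-protein staining assessed cytotoxicity; activity fitted relative to DMSO.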

[9] = read-out: Interleukin-8 (IL8), CXCL8 (gene 3576); assay: BSK_MyoF_IL8: BioMAP Diversity Plus: MyoF Assay for Interleukin-8 (IL8) Biomarker Activity (AID 2284261); conditions: primary human lung fibroblasts
Outline: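 ELISA read-out of IL-8 from primary human lung fibroblasts, 24 h post-dose; positive-direction curve fitting relative to DMSO vehicle baseline.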

[10] = read-out: CD90, THY1 (gene 7070); assay: BSK_BF4T_CD90: BioMAP Diversity Plus: BF4T Assay for CD90 Biomarker Activity (AID 2284262); conditions: primary human bronchial epithelial cells with fibroblasts
Outline: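 Co-culture of human bronchial epithelial cells and dermal fibroblasts, 24 h compound exposure. Cell-surface CD90 measured by ELISA relative to DMSO; parallel SRB total-protein staining for cytotoxicity.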

Measured: AC50

O=S(=O)(O)CCC(F)(F)C(F)(F)C(F)(F)C(F)(F)C(F)(F)C(F)(F)F
inactive: [1] | [2] | [3] | [4] | [5] | [6] | [7] | [8] | [9] | [10]
active: [3] 1.38 µM

OCc1c[nH]c2ccccc12
inactive: [5] | [9]

FC(F)(F)C(F)(F)C(F)(F)C(F)(F)C(F)(F)C(F)(F)I
active: [3] 47.4 µM | [5] 38.6 µM and 22.2 µM
inactive: [1] | [2] | [3] | [4] | [6] | [7] | [8] | [9] | [10]

OCCC(F)(F)C(F)(F)C(F)(F)C(F)(F)F
inactive: [1] | [2] | [3] | [4] | [5] | [6] | [7] | [8] | [9] | [10]

S=P(N1CC1)(N1CC1)N1CC1
inactive: [5] | [9]

O=C(Cl)C(F)(F)C(F)(F)C(F)(F)C(=O)Cl
inactive: [1] | [2] | [3] | [4] | [5] | [6] | [7] | [8] | [9] | [10]

FC(F)C(F)(F)COCC1CO1 (stereo not drawn)
inactive: [1] | [2] | [3] | [4] | [5] | [6] | [7] | [8] | [9] | [10]

NCC(F)(F)C(F)(F)C(F)(F)C(F)(F)F
inactive: [1] | [2] | [3] | [4] | [5] | [6] | [7] | [8] | [9] | [10]

C[Si](C)(C)C(F)(F)C(F)(F)C(F)(F)F
inactive: [1] | [2] | [3] | [4] | [5] | [6] | [7] | [8] | [9] | [10]

Cc1cccc(O)c1C
inactive: [5] | [9]

FC(F)=C(F)C(F)(F)C(F)(F)C(F)(F)C(F)(F)C(F)(F)C(F)(F)F
inactive: [1] | [2] | [3] | [4] | [5] | [6] | [7] | [8] | [9] | [10]

OC(O)(C(F)C(O)(O)C(F)(F)F)C(F)(F)F
active: [3] 8.03 µM and 15 µM
inactive: [1] | [2] | [4] | [5] | [6] | [7] | [8] | [9] | [10]

FC(F)(F)COC(OCC(F)(F)F)OCC(F)(F)F
inactive: [1] | [2] | [3] | [4] | [5] | [6] | [7] | [8] | [9] | [10]
